# VLA-4 inh: inhibition in a human VLA-4 binding assay. P13612. VLA-4 expressing cells, ligand binding flow cytometry. inhibition, % (about 7 µM as worked out from the volumes in the protocol). actives 0.2% (n = 330,000). AID 2557; in the data active = inhibition above about 50%
# Target sequence (P13612 whole entry, looked up): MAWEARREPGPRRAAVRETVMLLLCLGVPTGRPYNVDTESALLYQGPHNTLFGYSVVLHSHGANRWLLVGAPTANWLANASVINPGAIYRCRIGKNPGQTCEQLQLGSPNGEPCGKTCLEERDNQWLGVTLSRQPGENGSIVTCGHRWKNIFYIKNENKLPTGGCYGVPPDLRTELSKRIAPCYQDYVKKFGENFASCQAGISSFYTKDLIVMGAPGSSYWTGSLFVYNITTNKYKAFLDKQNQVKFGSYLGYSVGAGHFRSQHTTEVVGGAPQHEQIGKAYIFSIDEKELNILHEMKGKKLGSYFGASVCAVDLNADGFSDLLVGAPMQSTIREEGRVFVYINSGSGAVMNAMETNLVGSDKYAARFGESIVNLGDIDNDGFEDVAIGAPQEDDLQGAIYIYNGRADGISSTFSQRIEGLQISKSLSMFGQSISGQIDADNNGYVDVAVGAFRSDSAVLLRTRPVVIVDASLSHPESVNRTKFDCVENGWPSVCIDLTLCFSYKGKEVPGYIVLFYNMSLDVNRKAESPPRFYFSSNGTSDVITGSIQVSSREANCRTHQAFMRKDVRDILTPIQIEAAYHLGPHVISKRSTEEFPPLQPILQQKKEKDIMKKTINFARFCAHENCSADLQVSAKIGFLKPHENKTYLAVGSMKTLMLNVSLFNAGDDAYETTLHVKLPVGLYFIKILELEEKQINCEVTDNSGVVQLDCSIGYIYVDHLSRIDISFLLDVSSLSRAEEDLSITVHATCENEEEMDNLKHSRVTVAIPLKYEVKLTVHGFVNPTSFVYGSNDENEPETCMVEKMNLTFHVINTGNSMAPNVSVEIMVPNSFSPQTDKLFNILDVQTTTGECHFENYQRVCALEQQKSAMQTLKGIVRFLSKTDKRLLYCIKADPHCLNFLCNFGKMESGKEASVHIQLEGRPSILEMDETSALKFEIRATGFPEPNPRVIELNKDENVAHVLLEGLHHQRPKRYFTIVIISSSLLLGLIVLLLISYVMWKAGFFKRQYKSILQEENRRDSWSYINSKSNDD
# Platelet DG rel: platelet dense granule release activity; inhibition, %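 (compounds screened at 7.5 µM in platelet-rich plasma)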; human platelet-rich plasma, SFLLRN dense granule ATP release, luminescence; AID 1663; actives 0.22% (n = 300,000);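 active = mean replicate score, as percent of positive control, at or above 50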
# SKN-1 block: blocks SKN-1 activity in C. elegans; C. elegans VP596 Pgst-4::GFP/RFP ratio, acrylamide-induced, 24 h; inhibition, % at 21.8 µM; actives 0.49% (n = 360,000);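 active = interference check ratio from 0.5 to 1.5 plus GFP to RFP signal ratio inhibition reaching or exceeding a fixed threshold, cut at about 30% in these data, passing the limit was not always enough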
# ABCB6 inh MLPCN: human ABCB6 transporter inhibition; Q9NP58; K562-ABCB6 porphyrin accumulation, flow cytometry, 1 h; stronger effect = lower value; fluorescence ratio to DMSO, % at 10 µM; actives 0.19% (n = 360,000);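 active = fluorescence ratio to DMSO below 75%, the collection mean minus 3 SD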;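 note: signal is porphyrin accumulated inside mitochondria; 100% equals median channel fluorescence of DMSO control wells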
# Yeast superoxide: yeast age-related superoxide inhibition as caloric restriction mimetic. S. cerevisiae aged cells, superoxide DHE fluorescence; stronger effect = lower value. superoxide response (% of plate mean), % at 10 µM. actives 0.18% (n = 330,000);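 active = superoxide response under a set limit, about three screen SD below normal, cut at about 65% in these data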;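 note: yeast aged for seven days with compound at 30 °C before DHE staining; 100% = average MFI of all compound-treated wells on the plate with controls excluded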
# Superoxide pick: confirmation of caloric restriction mimetics inhibiting yeast age-related superoxide; actives 1% (n = 850); superoxide response (% of plate), % at 10 µM; S. cerevisiae aging, superoxide DHE fluorescence; stronger effect = lower value; shares compounds with Yeast superoxide;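 active = superoxide signal below 65% of the plate average of sample wells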;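 note: cells aged with compound for 7 days at 30 degrees C before staining; 100% equals mean DHE fluorescence of all compound wells on the plate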
# DHE fluor count: compound alters DHE oxidation or fluorescence in yeast; S. cerevisiae BY4741, flow cytometry; stronger effect = lower value; AID 435000; 850 tested, under 10 active; fluorescence response, % at 10 µM; shares compounds with Yeast superoxide;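 active = fluorescence response below 15%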;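 note: percent of the mean fluorescence averaged over all compound wells on the plate; lower means stronger quenching of DHE signal or ROS scavenging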
# The depositor's hits bear a star; i = inactive; . = not tested or not shown. Shown are actives, neighbours in structure and some others; about 1.2% of the full set was active somewhere.
SMILES,VLA-4 inh,Platelet DG rel,SKN-1 block,ABCB6 inh MLPCN,Yeast superoxide,Superoxide pick,DHE fluor count
Cc1ccc(N2CCN(C(=O)c3cccc([N+](=O)[O-])c3)CC2)cc1Cl,3.9,2.9,9.7,89.0,112.0,87.8,98.7
CCC1Nc2ccccc2-c2nnc(SC)nc2O1 (stereo unspecified),-1.5,25.4,-21.6,95.0,131.6,.,.
N#Cc1cccc(NC(=O)c2cc(C3CCCCN3S(=O)(=O)c3ccccc3)on2)c1 (stereo unspecified),.,.,15.2,94.0,.,.,.
COc1ccc(N2CCN(C(=O)c3cccnc3)CC2)c([N+](=O)[O-])c1,1.9,-2.3,-8.0,96.0,98.3,101.2,93.7
Cc1cc(N)ccc1NC(=O)CN1CCCC1,37.3,9.4,-4.1,97.0,64.1*,90.6,92.5
COc1ccc2nc(N=Nc3ccc(N(C)C)cc3)sc2c1,.,.,-7.8,93.0,.,.,.
COc1ccc(C2=NOC(C(=O)N3CCCc4ccccc43)C2)cc1 (stereo unspecified),6.0,-2.8,-13.5,104.0,92.2,.,.
CSc1ncc(Cl)c(C(=O)Nc2cccc(C)c2)n1,1.2,2.6,-4.0,94.0,96.0,100.5,89.8
CNC(=O)COc1ccc(Nc2nnc(-c3ccc(C)c(S(N)(=O)=O)c3)c3ccccc23)cc1,5.8,-14.5,17.3,77.0,41.8*,101.4,92.0
OC(COCC(F)(F)C(F)(F)C(F)(F)C(F)F)Cn1c2ccc(Cl)cc2c2cc(Cl)ccc21 (stereo unspecified),8.0,3.7,-5.0,95.0,97.0,108.5,93.5
Cc1cc(C)n2nc(-c3ccccc3)c(-c3ccccc3)c2n1,4.5,-0.2,7.2,99.0,92.9,95.1,91.7
Cc1ccc(-c2nnc(Nc3ccc(C(N)=O)cc3)c3ccccc23)cc1S(=O)(=O)NCC1CCCO1 (stereo unspecified),7.8,0.1,5.4,91.0,95.1,112.3,100.4
CN(CCO)S(=O)(=O)c1ccc2c(c1)C(=NN)c1cc(S(=O)(=O)N(C)CCO)ccc1-2,3.3,24.9,2.8,96.0,65.1*,89.2,101.0
CCCn1c2ccc(/C(C)=N\O)cc2c2cc(/C(C)=N/O)ccc21,3.2,-2.2,-16.1,96.0,111.8,103.6,89.8
C=CCn1c(SCC(=O)Nc2ccccc2F)nnc1C(C)NC(=O)c1ccccc1F (stereo unspecified),3.0,7.6,11.4,96.0,94.0,.,.
O=C(CSc1ccc(-c2cccnc2)nn1)Nc1ccccc1C(F)(F)F,-3.7,-8.7,17.7,89.0,91.6,100.8,90.6
Cc1cccc(N2C(=O)C3CCCN3C2=S)c1 (stereo unspecified),33.1,-3.2,-18.0,99.0,103.2,.,.
CCOC(=O)C(=C1Nc2ccccc2N1)n1c(-c2cccnc2)nc2ccccc21,.,.,-10.9,99.0,.,.,.
CCc1ccccc1NC(=O)Cn1nc(C)n2cccc2c1=O,8.2,7.1,18.1,95.0,63.3*,98.3,88.3
O=c1cc(O)c2c(=O)n(-c3ccccc3)c3ccccc3c2o1,15.6,-1.4,16.6,98.0,75.3,95.5,94.8
COc1ccc(C(=O)O/N=C(/c2ccccc2)c2ccncc2)cc1,1.9,12.4,8.1,97.0,109.9,.,.
COc1ccc2nc(Nc3nc(C)c(CCC(C)C)c(=O)[nH]3)nc(C)c2c1,13.5,0.5,10.8,94.0,65.3*,121.7,108.3
O=C(Cn1c(=O)oc2ccccc21)N1CCOCC1,26.4,2.3,-1.5,92.0,88.1,.,.
COc1ccc(CNC(=O)C2CCN(S(=O)(=O)N3CCC4(CC3)OCCO4)CC2)c(OC)c1,5.5,-2.9,-2.5,98.0,62.7*,112.4,132.2
COc1cc(C)c(Cl)cc1S(=O)(=O)N1CCCC1,-6.1,1.9,6.4,102.0,100.5,102.6,90.0
SMILES,VLA-4 inh,Platelet DG rel,SKN-1 block,ABCB6 inh MLPCN,Yeast superoxide,Superoxide pick,DHE fluor count
Cc1nnsc1C(=O)NNC(=O)c1ccc(C(F)(F)F)cc1,-1.2,-1.9,4.1,102.0,63.5*,110.5,97.4
CCCOc1c(OC)cccc1C1CC(=O)Nc2cc(OC)c(OC)c(OC)c21 (stereo unspecified),-4.7,9.5,23.5,99.0,128.2,.,.
COc1cc(Cl)c(S(=O)(=O)N2CCCC2)cc1Cl,14.6,-2.6,11.8,96.0,87.4,92.0,97.3
Cc1ccc(-c2nnc(Nc3ccc4c(c3)OCO4)c3ccccc23)cc1S(N)(=O)=O,3.5,-22.0,16.2,99.0,109.7,98.6,94.2
CC(C)C(=O)NC(=S)/C=C1/N(C)c2ccccc2C1(C)C,i,1.2,59.9,625.0,101.5,.,.
COc1cc([N+](=O)[O-])ccc1NC(=O)NCC1CCN(Cc2ccc(Cl)cc2)CC1,-2.5,-5.6,9.7,95.0,30.5*,104.0,110.5
CCCCC1Cc2[nH]c(=S)[nH]c(=O)c2C(c2ccc(F)cc2)O1 (stereo unspecified),.,.,0.9,101.0,.,.,.

# Bioassay records: PubChem BioAssay, several laboratories
